N370S GC: N370S glucocerebrosidase modulation, Gaucher chaperone candidate | AID 2101 | actives 0.092% (n = 330,000) | Potency, µM (top dose mostly 59.4 µM), for inactives: at the highest dose activity change, negative = inhibition, most hits filed as inhibitors | P04062 | N370S GC spleen homogenate, 4MU-glucoside fluorescence;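 further: potency means the concentration at half of the fitted maximal effect; 0% = full enzyme activity and -100% = no enzyme basal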
GAA inhib: blocks human lysosomal alpha-glucosidase; P10253; purified human GAA, 4-MU-alpha-glucoside fluorescence; Potency, µM (titrated, usually from 76.9 µM), for inactives: at the top dose activity change, negative = inhibition, actives largely listed as inhibitors; actives 0.005% (n = 200,000);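 further: potency means the concentration at half of the fitted maximal effect; plate controls were uninhibited enzyme wells for no effect and no-enzyme background for full effect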
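Fluorescence at Ex 365/Em 440 nm from 4-methylumbelliferone reported enzyme activity after 20 min at room temperature. Reactions used 4 nM enzyme and 400 uM substrate at pH 5.0; curves fitted with the Hill equation.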
GAA glycogen: alters human alpha-glucosidase cleavage of glycogen. P10253. recombinant GAA, glycogen substrate, Amplex Red glucose oxidase fluorescence. Potency, µM (doses to about 76.4 µM), inactives show at the highest dose activity change, negative = inhibition, actives largely listed as inhibitors. actives 0.38% (n = 300,000);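 further: potency means the concentration at half of the fitted maximal effect; 0% = full enzyme reaction and -100% = no-enzyme basal signal; the screen sought inhibitors and activators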
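Recombinant enzyme (4 nM final) with compounds titrated up to 77 uM and bovine liver glycogen (30 ug) in citrate pH 5.0, 0.01% Tween-20, 37 C 40 min. Released glucose detected by Amplex Red/glucose oxidase (Ex 573/Em 610); AC50 from Hill fits.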
GAA spleen mod: inhibitors or activators of human alpha-glucosidase in spleen homogenate | P10253 | human spleen homogenate, 4-MU-alpha-glucoside fluorescence | Potency, µM (top dose mostly 79.9 µM), for inactives: top-dose activity change, negative = inhibition, usual class: inhibitors | actives 0.006% (n = 240,000) | AID 2112;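 further: potency means the concentration at half of the fitted maximal effect; 0% = enzyme with vehicle and -100% = no enzyme basal signal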
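Enzyme source: human spleen homogenate, 1 ug/well. Buffer 50 mM citric acid/K phosphate pH 5.0, 0.01% Tween-20. 4-MU-alpha-glucoside 1 mM; 37 C x 40 min; NaOH/glycine stop; fluorescence.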
aGal spleen mod: alpha-galactosidase A (human) modulation; P06280; Potency, µM (doses to about 80 µM), for the others: at the highest dose activity change, negative = inhibition, most hits filed as inhibitors; actives 0.008% (n = 240,000); human spleen homogenate, 4MU-alpha-Gal fluorescence, 40 min;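 further: potency means the concentration at half of the fitted maximal effect; 0% = enzyme with vehicle and -100% = no enzyme basal signal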
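qHTS titration in buffer at pH 5.0. Alpha-galactosidase activity in spleen homogenate was measured via 4-methylumbelliferone release from 1 mM fluorogenic substrate after 40 min at 37C and a pH 10 stop. AC50 came from Hill fits of control-normalized data.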
GLA inh pH 4.5: alpha-galactosidase A (human) inhibition, pH 4.5; P06280; purified enzyme, 4-MU-alpha-Gal fluorescence, pH 4.5; activity change, negative = inhibition, % at 105 µM; 230,000 tested, under 10 active; AID 1467;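 further: 0% = full activity with enzyme and -100% = basal without enzyme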
Target sequence (P06280 whole entry, looked up): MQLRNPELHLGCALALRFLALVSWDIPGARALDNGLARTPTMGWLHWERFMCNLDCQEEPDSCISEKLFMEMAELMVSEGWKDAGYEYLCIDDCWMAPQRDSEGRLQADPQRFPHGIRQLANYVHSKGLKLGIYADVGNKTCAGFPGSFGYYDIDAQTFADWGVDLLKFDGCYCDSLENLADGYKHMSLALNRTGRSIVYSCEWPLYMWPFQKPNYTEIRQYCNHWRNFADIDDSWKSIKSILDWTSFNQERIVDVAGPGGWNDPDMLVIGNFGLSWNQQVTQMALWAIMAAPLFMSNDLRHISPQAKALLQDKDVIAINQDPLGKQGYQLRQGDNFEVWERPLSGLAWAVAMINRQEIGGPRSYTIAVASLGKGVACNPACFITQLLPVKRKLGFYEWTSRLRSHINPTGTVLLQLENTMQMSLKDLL
An asterisk follows results filed as active; [ ] = dose if it differs, or a comment. Compounds with a hit are over-represented: about 0.41% of the library has one in this group of screens. The call rests on the fitted dose curve; in most records, active means well fitted curve in the direction sought with a large enough effect; inconclusive means small, poorly fitted or top-dose-only effect, or another doubt; inactive means no such curve, though single readings can be large; an effect the other way counts as inactive or inconclusive.

For CC(=O)C1=C(c2ccccc2)NC(=O)NC1c1ccc(O)c(O)c1 (stereo not drawn) the results were N370S GC 0%, GAA inhib 11%, GAA glycogen inconclusive, GAA spleen mod 0%, aGal spleen mod -6% and GLA inh pH 4.5 -12.
`Cc1ccc(C)n1-c1ccc(-c2nnc3n2CCCCC3)s1` gave N370S GC 0%, GAA inhib 2%, GAA glycogen 35µM*, GAA spleen mod -3%, aGal spleen mod 4% and GLA inh pH 4.5 1.
`N#C/C(=C\c1cc(O)c(O)c(O)c1)C(N)=O` gave N370S GC -22%, GAA glycogen 5µM*, GAA spleen mod inconclusive, aGal spleen mod -30% and GLA inh pH 4.5 -11.
For O=C(OCCNc1nc(-c2ccccc2)nc2ccccc12)c1cccnc1 the results were N370S GC 7.1µM*, GAA inhib inconclusive, GAA glycogen -10%, GAA spleen mod -6%, aGal spleen mod 5% and GLA inh pH 4.5 3.
Screening COc1ccc(S(=O)(=O)N2CCN(Cc3cccc(OC)c3)CC2)cc1 returned N370S GC -12% and GAA glycogen 5%[76.3 µM].
CCOc1ccc(N2C(=O)CC(N3CCc4ccccc43)C2=O)cc1 (stereo not drawn) was read as N370S GC 11%[12.8 µM], GAA inhib -3%, GAA glycogen 14µM*, GAA spleen mod 0%, aGal spleen mod -1% and GLA inh pH 4.5 1.
CCOC(=O)CC(NC(=O)CCc1c(C)nc2c(-c3ccccc3)c(C)nn2c1C)c1ccc(C)cc1 (stereo not drawn) was read as GAA glycogen -8%[76.3 µM].
`COc1ccc(CNc2n[nH]c(NCc3ccc(OC)c(OC)c3)n2)cc1OC` gave N370S GC 2%, GAA inhib 2%, GAA glycogen 22µM*, GAA spleen mod 3%, aGal spleen mod -3% and GLA inh pH 4.5 -1.
`CCOc1ccccc1-c1nnc2n1N=C(c1cc(OC)cc(OC)c1)CS2` gave N370S GC -3%, GAA spleen mod 2% and aGal spleen mod 17%.
O=c1[nH][nH]c(C(F)(F)F)c1C=Nc1ccccc1 was read as N370S GC 5%, GAA inhib 2%, GAA glycogen 4%, GAA spleen mod -4%, aGal spleen mod -11% and GLA inh pH 4.5 5.
Screening O=C(NCc1ccccc1)C(c1ccncc1)N(C(=O)c1ccccn1)c1ccccc1 (stereo not drawn) returned N370S GC -6% and GAA glycogen 11µM*.

Assay outcomes from PubChem BioAssay.
